Shown are actives, neighbours in structure and some others; about 16% of the full set was active somewhere.
DT40 TDP1 no CPT = qHTS for Inhibitors of human tyrosyl-DNA phosphodiesterase 1 (TDP1): qHTS in cells in absence of CPT. Potency, µM (doses to about 46.2 µM), actives largely listed as inhibitors. 15% of 420,000 active. DT40 Tdp1-/- hTDP1 cells, no CPT, ATP luminescence, 48 h; note: nearly all actives have a fitted effect of over 55% in size
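Chicken DT40 Tdp1-/- cells complemented with human TDP1, screened without camptothecin (DMSO vehicle only), 400 cells/well. Compounds pin-transferred, cells incubated at 37 °C for at least 48 hr. Growth read as ATP-dependent luminescence (CellTiter-Glo, 30 min at RT).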
miR-21 reporter = qHTS Assay for Modulators of miRNAs and/orActivators of miR-21. HeLa miR-21 FLuc reporter, luciferase, 48 h. Potency, µM (titrated, usually from 38.3 µM), actives largely listed as activators. 340,000 tested, under 10 active;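 note: miR-21 action dims this reporter so a rising signal means less miR-21 action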
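Luminescence from a firefly luciferase reporter carrying a miR-21 binding site downstream, stably expressed under a CMV promoter in HeLa cells that make miR-21 endogenously, reports miRNA modulation after 48 h compound exposure up to approximately 40uM final.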
uPA surface inh = qHTS for Inhibitors of Cell Surface uPA Generation; cell surface uPA generation assay, qHTS; Potency, µM (top dose mostly 38.3 µM), actives largely listed as inhibitors; 0.31% of 330,000 active; AID 540303, 2011; active = well fitted inhibition curve with a large enough effect; inconclusive = small, poorly fitted or top-dose-only effect; inactive = no such curve, though single readings can be large or run the other way; tested in mouse RAW 264.7 cells; note: nearly all actives have a fitted effect of over 55% in size
TDP1 block = qHTS Assay for Inhibitors of Tyrosyl-DNA Phosphodiesterase (TDP1); Potency, µM (top dose mostly 130 µM), most hits filed as inhibitors; AID 485290, 2010; recombinant TDP1, AlphaScreen DNA substrate cleavage; 0.28% of 350,000 active; Tyrosyl-DNA phosphodiesterase 1 (Homo sapiens), Q9NUW8; note: nearly all actives have a fitted effect of over 40% in size
Target sequence (Q9NUW8 whole entry, looked up): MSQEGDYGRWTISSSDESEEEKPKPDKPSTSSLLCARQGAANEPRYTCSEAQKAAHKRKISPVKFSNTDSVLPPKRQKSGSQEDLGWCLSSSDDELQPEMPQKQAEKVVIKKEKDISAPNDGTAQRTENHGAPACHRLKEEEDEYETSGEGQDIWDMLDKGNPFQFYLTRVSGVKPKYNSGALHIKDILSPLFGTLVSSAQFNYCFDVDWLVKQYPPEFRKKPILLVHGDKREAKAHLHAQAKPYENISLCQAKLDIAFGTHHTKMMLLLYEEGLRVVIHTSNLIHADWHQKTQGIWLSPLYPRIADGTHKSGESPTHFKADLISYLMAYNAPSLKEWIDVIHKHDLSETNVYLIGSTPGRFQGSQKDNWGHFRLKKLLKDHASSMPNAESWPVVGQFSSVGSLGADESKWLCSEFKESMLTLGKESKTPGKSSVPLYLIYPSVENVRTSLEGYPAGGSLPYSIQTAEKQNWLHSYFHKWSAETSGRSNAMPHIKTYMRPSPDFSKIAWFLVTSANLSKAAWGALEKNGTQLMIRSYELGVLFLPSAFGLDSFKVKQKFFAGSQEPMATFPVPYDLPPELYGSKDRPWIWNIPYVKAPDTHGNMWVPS
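Signal: AlphaScreen proximity between streptavidin donor and anti-FITC acceptor beads on intact substrate. Reaction: Tdp1 1 nM, substrate 15 nM final, 5 min RT after 15 min compound preincubation.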
DT40 TDP1 CPT = qHTS for Inhibitors of human tyrosyl-DNA phosphodiesterase 1 (TDP1): qHTS in cells in presence of CPT; chicken DT40 Tdp1-/-;hTDP1 cells + 20 nM CPT, ATP luminescence, 48 h; Potency, µM (doses to about 46.2 µM), actives largely listed as inhibitors; 12% of 420,000 active; AID 686979, 2013; note: nearly all actives have a fitted effect of over 55% in size
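Chicken DT40 Tdp1-/- cells stably complemented with human TDP1 were seeded at 400 cells/well in medium containing 20 nM camptothecin, exposed to pin-transferred compounds, and grown at 37 °C for at least 48 hr. Viability was read as ATP luminescence.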
Hits are given with their value; i = inactive; ? = inconclusive; nt = not tested or not shown; [ ] = remark or other dose. Unless noted, calls come from the whole dose curve; as a rule, active = well fitted curve in the direction sought with a large enough effect; inconclusive = small, poorly fitted or top-dose-only effect, or another doubt; inactive = no such curve, though single readings can be large; an effect the other way counts as inactive or inconclusive.

SMILES | DT40 TDP1 no CPT | miR-21 reporter | uPA surface inh | TDP1 block | DT40 TDP1 CPT
CC(=O)[C@]1(O)Cc2c(O)c3c(c(O)c2[C@@H](O[C@H]2C[C@H](N)[C@H](O)[C@H](C)O2)C1)C(=O)c1ccccc1C3=O | 0.0073µM | nt | i | i | 0.15µM
CCCOc1ccc(/C=C2/C(=O)ON=C2C)cc1OCC | ? | i | i | nt | ?
Cc1ccc(CN2CCN(CCCn3cnc4c(OCc5ccccc5)ncnc43)CC2)cc1 | ? | nt | i | nt | 23.1µM
COc1ccc(S(=O)(=O)N2CCc3ccccc32)cc1OC | i | i | i | nt | i
COc1ccccc1CN1C[C@@H]2C[C@@H](c3ccc(C)c(C)c3)N3CCC[C@@]23C1=O | 16µM | i | i | i | 15µM
CC(C)CC(C(=O)NCC1CCN(Cc2ccc(F)cc2)CC1)N1Cc2ccccc2C1=O (stereo not drawn) | 20.6µM | i | nt | i | 23.1µM
COc1ccccc1CNC(=O)CCCn1c(=O)c2cccn2c2ccccc21 | 29µM | i | nt | i | ?
OC1CCN(c2c3c(nc4cc(-c5ccc(F)cc5)nn24)CCC3)CC1 | ? | i | i | i | 16µM
COc1ccc(S(=O)(=O)Nc2ccc3oc(C)c(C(=O)O)c3c2)cc1 | i | i | i | i | i
c1ccc(COc2ncnc3c2ncn3CCCN2CCN(Cc3cccc4ccccc34)CC2)cc1 | 9.2µM | nt | nt | nt | ?
Oc1ccc(CNc2ccccn2)c2cccnc12 | nt | nt | nt | i | nt
CSc1ncc(C(=O)N2CCN(c3cc(C)ccc3C)CC2)c(C)n1 | ? | i | nt | i | 21µM
CCOc1cc(/C=N\NC(=O)Cc2ccccc2)ccc1OCC(=O)Nc1ccc(C)c(C)c1 | 21µM | i | i | i | 13µM
COc1ccc(Cl)cc1NC(=O)C(C)N1CCN(C/C=C/c2ccccc2)CC1 (stereo not drawn) | 20.6µM | i | i | i | ?
CC(=O)N1c2ccc(S(=O)(=O)N3CCC(C(=O)N4CCN(c5ccccc5F)CC4)CC3)cc2CC1C (stereo not drawn) | ? | i | i | i | 25.9µM
CCC(=O)NC(=S)Nc1ccc(NC(=O)COc2ccc(Cl)cc2Cl)cc1 | 8.2µM | i | i | i | 16µM
CCc1cc(C(=O)NC2CCCN(Cc3ccccc3F)C2)n(C)n1 (stereo not drawn) | 9.2µM | i | i | i | 6.5µM
CCCCCCc1c(C)c2c(cc(C)c3c(C)c(C)oc32)oc1=O | i | i | nt | i | ?
Cn1cc([C@@H]2C[C@H]3CN(Cc4cccc(Cl)c4)C(=O)[C@]34CCCN24)c(-c2ccccc2)n1 | ? | i | i | i | ?
Cc1c(NC(=O)c2cccc(NC(=O)COc3ccc(C#N)cc3)c2)c(=O)n(-c2ccccc2)n1C | i | nt | i | i | i
Cc1cc(C(=O)N/N=C/c2cc([N+](=O)[O-])ccc2O)c2ccccc2n1 | 4.6µM | i | i | i | 5.2µM
COC(=O)c1c(NC(=O)CN2C(=O)C(=O)N(CC(C)C)C2=O)sc2c1CCCCC2 | i | i | i | i | i
CSc1ccccc1OCc1cc(C(=O)N(C)Cc2nonc2C)no1 | ? | i | i | i | ?
COc1ccccc1NC(=O)Nc1nc(CC(=O)NCc2c(F)cccc2F)cs1 | 20.6µM | nt | i | i | ?
O=c1c2oc3ccccc3c2n(Cc2cccc(Cl)c2)c(=O)n1Cc1ccco1 | 16µM | i | nt | i | 16µM
SMILES | DT40 TDP1 no CPT | miR-21 reporter | uPA surface inh | TDP1 block | DT40 TDP1 CPT
COC(=O)CCCC1=CC2=CC(=O)C(C)(OC(=O)c3cccs3)C(=O)C2=CN1C(CO)CO (stereo not drawn) | nt | nt | nt | i[12.3 µM] | nt
CCN(CC)CCOC(=O)c1ccc(NC(=O)CSc2nnc(-c3cccs3)n2CC)cc1 | i | nt | i | nt | i
CON(c1nc(Cl)nc(N(C)C)n1)S(=O)(=O)c1ccc(C)cc1 | 16µM | i | i | nt | i
C/C(=N/NC(=O)CNC(=O)C1COc2ccccc2O1)c1ccc2c(c1)OCCO2 (stereo not drawn) | i | i | i | i | i
CCOc1ccc(C(=O)Nc2ccc(S(=O)(=O)N3C[C@@H]4C[C@@H](C3)c3cccc(=O)n3C4)cc2)cc1 | 12µM | nt | i | i | 21µM
COC(=O)C1=C(C)N(c2ccc(C)cc2)/C(=C/c2cccs2)C1=O | 26µM | i | i | i | ?
Cc1ccc(S(=O)(=O)N2CCN(c3ccnc4cc(Cl)ccc34)CC2)cc1C | ? | i | i | i | ?
O=C(O)Cc1c(-c2ccccc2Cl)c2cc(Br)ccc2[nH]c1=O | i | i | i | i | ?
Cc1ccccc1-n1c(SCC(=O)Nc2c(C)cccc2C)nc(O)cc1=O | i | i | i | i | i
Cc1ccc(C2CC2c2n[nH]c(=S)n2-c2cccc(Cl)c2)cc1 (stereo not drawn) | 23µM | i | i | i | ?
CCCC(=O)NC(c1ccc(Cl)cc1Cl)c1ccc2cccnc2c1O (stereo not drawn) | 4.6µM | i | i | nt | 4.1µM
Cc1nc2ccn(Cc3ccccc3)c(=O)c2cc1C(=O)N1CCN(c2ccccc2F)CC1 | ? | i | nt | i | ?
Cc1nc(N2CCN(C(=O)c3ccco3)CC2)c2c3c(sc2n1)CCCC3 | 15µM | ? | i | i | ?
CCN(C(=O)CCCCC(=O)N(CC)c1ccccc1)c1ccccc1 | 18.4µM | nt | i | nt | ?
COc1cccc(NC(=O)CN(c2ccc([N+](=O)[O-])cc2)S(=O)(=O)c2ccccc2)c1 | i | i | i | i | i
O=C(Oc1ccnc2cc(Cl)ccc12)N1CCCCCC1 | 23.1µM | i | i | i | ?
O=C(O)/C=C/C(=O)Nc1ccccc1-c1ccccc1NC(=O)/C=C/C(=O)O | i | i | i | i | i
Cc1cc2nc(-c3ccc(SCC(=O)N4CCc5ccccc54)nc3)[nH]c2cc1C | 23.1µM | i | i | i | 9.2µM
COc1cccc(C(=O)NC2CC3CCCC(C2)N3S(=O)(=O)c2ccccc2)c1 (stereo not drawn) | 11.6µM | i | i | i | 13µM
CC(Oc1cccc(Cl)c1)C(=O)Nc1ccccc1N1CCCCC1 (stereo not drawn) | i | nt | i | i[0.505 µM] | i
COc1ccccc1CN(Cc1cc2cc3c(cc2[nH]c1=O)OCCO3)Cc1nnnn1Cc1ccco1 | ? | i | nt | i | 25.9µM
Cc1cccc(Nc2nc(N)c([N+](=O)[O-])c(N3CCCC(C)C3)n2)c1 (stereo not drawn) | 10µM | i | i | i | 13µM
COc1ccc(C(=O)COc2ccc3c(C)cc(=O)oc3c2)cc1 | ? | i | i | nt | i
COc1cc(C)c(C)cc1S(=O)(=O)Nc1cccc(-c2ccc(N3CCOCC3)nn2)c1 | 16µM | i | nt | i | ?

Screening data from PubChem BioAssay.
